Results published in PubChem BioAssay (NCI).
This is part of a sample that, as a whole, favours compounds with a hit. Of some 83,000 tested, about 20% had one in any assay.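 The test compound was applied at a single concentration to cells in 96-well plates for 48 hours, and percent growth was recorded.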 Unmarked numbers belong to inactive results. Active and inactive are the calls of the source. Rule for the calls: active = growth percent below 10; inactive = the rest.

tested on: UACC-257 melanoma; experiment: NCI-60 one-dose screen, 48 h (100 = growth as untreated, 0 = no growth, -100 = all killed); conditions: 10 µM unless noted

SMILES	growth
O=C1c2cccc3cccc(c23)C(=O)N1N1C(=O)c2cccc3c(N4CCOCC4)ccc(c23)C1=O	96.7%
CCO/C=N/C1=C(C#N)C(c2ccc(OC)cc2)c2sc3c(F)cccc3c2O1 (stereo not given)	71.6%
Cc1ccc(CNc2ccc(Cl)cc2NCc2ccc(C)c(O)c2)cc1O	46.2%
O=C(c1ccc(-c2nc(CSc3nc4ccccc4s3)no2)cc1)N1CCSCC1	35.7%
C/C(=C(/c1ccc(Cl)cc1)c1ccc(OCCN2CCCC2)cc1)c1ccc(Cl)cc1	98.6%
CC[C@]12C=CCN3CC[C@@]4(c5cc(NC(=O)CCC(=O)OCc6cn(Cc7ccc(F)cc7)nn6)c(OC)cc5N(C)[C@H]4[C@@](O)(C(=O)OC)[C@@H]1OC(C)=O)[C@@H]32	102%
C=C(C)[C@@H]1CC[C@]2(C(=O)O)CC[C@]3(C)[C@H](CC[C@@H]4[C@@]5(C)C[C@@H](Cc6cn(CCO[C@@H]7O[C@H](COC(C)=O)[C@H](OC(C)=O)[C@H](OC(C)=O)[C@H]7OC(C)=O)nn6)[C@H](O)C(C)(C)[C@@H]5CC[C@]43C)[C@@H]12	61.9%
C=CCn1c(SCC(=O)Nc2ccc(C(=O)/C=C/c3ccc(Cl)cc3)cc2)nnc1-c1cc(-c2ccc(S(N)(=O)=O)cc2)nc2ccccc12	99.8%
CCOC(=O)C1=NN(c2ccccc2)C(=O)/C1=C\N1C(=O)CC(=O)NC1=S	105%
CC12CCC3c4ccccc4CCC3(CO1)C2 (stereo not given)	110%
O=C1CC(N2C(=O)/C(=C/C(Cl)=C\c3ccc([N+](=O)[O-])cc3)SC2=S)C(=O)N1c1ccc(Cl)cc1 (stereo not given)	57.8%
CC1(C)c2[nH]c3ccccc3c2C[C@]2(C)[C@H]3CC=C4[C@@H]5C[C@@](C)(C(N)=O)CC[C@]5(C)CC[C@@]4(C)[C@]3(C)CC[C@@H]12	52.5%
CCCCCOc1ccc(C(=O)/C(Br)=C/C(=O)O)cc1	106%
CC(C)N1CCN(Cc2ccc3c(NNC(=O)c4ccccc4)nc4cc(F)ccc4n23)CC1	12.4%
N#Cc1cccc(NC(=O)c2oc3ccccc3c2-c2cnn(-c3ccccc3)c2)c1	94.7% [50 µM]
Cc1cccc(N2CCN(CC(O)COc3ccc(Cl)cc3)CC2)c1 (stereo not given)	108%
CCOC(=O)c1c(C)nc2c(c1N)CC(=O)N2Cc1cc(F)cc(Cl)c1	82%
C[C@@H]1CCC[C@H]1CC(N)C(=O)O (stereo not given in full)	106%
O=CC1(C2(C=O)c3ccccc3-c3ccccc32)c2ccccc2-c2ccccc21	-76.1% (active)
O=C1Nc2ccc(I)cc2C1=O	-28.4% (active)

SMILES	growth
CN1CCN(c2ccc(NC(=O)c3nc4ccc5[nH]ncc5c4c4c3CCCC4)cc2C(F)(F)F)CC1	98.7%
CN(C)C1CCN(Cc2ccc(NC(=O)c3cncc(C#Cc4cnc(N)c5ncccc45)c3)cc2C(F)(F)F)CC1	15.5%
COc1ccc(C/C(C)=C(/c2ccc(OCCN3CCCCC3)cc2)c2ccc(OC(=O)NCc3ccccc3)cc2)cc1	-83.2% (active)
COc1ccccc1NC(=O)Cn1cc(CN2CCN(c3ccnc4cc(Cl)ccc34)CC2)nn1	106%
N=C(N)c1ccc(-c2ccc(-c3ccc(F)cc3)o2)o1	57.7%
CN1C(=O)/C(=C/c2ccc(C(=O)Nc3ncc(Cc4ccc(Cl)cc4)s3)cc2)SC1=S	67.1%
CCCCCC(=O)OCC(=O)O[C@@H]1C[C@]2(C(C)C)O[C@@]1(C)[C@@H]1CC[C@@H](C)[C@H]1[C@@H]2OC(=O)/C=C/c1ccccc1	87.2%
CC(=O)N(N=Nc1ccccc1)c1cccc2ccccc12	103%
COc1ccc(/C=C2\C(=O)N=C3N2NC(c2cc(Br)ccc2O)C=C(C)N3c2ccccc2)cc1 (stereo not given)	96.7%
CC(C)(C)[Si](C)(C)O[C@H]1C(=O)C=CN2CC=C[C@@H]12	93.6% [100 µM]
C=C1C(=O)O[C@H]2[C@H]1CC/C(COC(=O)CSCCSCC(=O)OC/C1=C/CC[C@@]3(C)O[C@H]3[C@H]3OC(=O)C(=C)[C@@H]3CC1)=C\CC[C@@]1(C)O[C@@H]21	49.9%
Brc1ccc2[nH]cc(-c3nonc3-c3c[nH]c4ccccc34)c2c1	56.9%
COc1cccc(NC(=O)Cn2cc(CN3CCN(c4ccnc5cc(Cl)ccc45)CC3)nn2)c1	102%
CCOc1ccc(NC(=O)CSc2oc(-c3ccccc3)nc2S(=O)(=O)c2ccc(F)cc2)cc1	70.1%
O=C1Nc2ccc(Br)cc2/C1=N/c1n[nH]c(=S)s1	99.6%
COc1ccc(C(=O)C2C(c3ccc(OC)cc3)CN(C)C23C(=O)Nc2ccccc23)cc1 (stereo not given)	97.5%
Cc1noc(C)c1C(=O)OCc1coc2ccccc2c1=O	72.2%
C[C@]12CC[C@@H]3c4ccc(O)c([N+](=O)[O-])c4CC[C@H]3[C@@H]1CCC2=O	106%
COc1cccc([C@H]2c3[nH]c4ccccc4c3C[C@H]3C(=O)N(CCCCCCC(=O)NO)CC(=O)N23)c1	51.6%
CO/N=C(/C)c1ccc(NC(=O)CSc2nnc(-c3ccncc3)n2-c2ccccc2)cc1	50.6%
